What all share (type): functional
The test system of test [1] is Plasmodium falciparum. Kind of test: GSK_TCMDC: Inhibition of Plasmodium falciparum 3D7 in whole red blood cells, using parasite LDH activity as an index of growth. Test compounds present at 2uM.
In test [2] the test system is Plasmodium falciparum. The test is described as follows: GSK_TCMDC: Inhibition of Plasmodium falciparum Dd2 in whole red blood cells, using parasite LDH activity as an index of growth. Test compounds present at 2uM.
The test system of another test is HepG2. Kind of test: GSK_TCMDC: Percent inhibition of human HepG2 cell line. Test compounds present at 10uM.

As for `COc1ccc(C2CC(=O)C3=C(C2)NC(C)=C(C(=O)OC(C)C)C3c2cccc(O)c2)cc1OC` (centres undefined), the Inhibition in the test on Plasmodium falciparum [1] was 100%; in the test on Plasmodium falciparum [2], 85%; in the test on HepG2, 0%.
With `Cc1cccc(Nc2nc(NCCCCN)nc3cc[nH]c(=O)c23)c1.O=C(O)C(F)(F)F`, the Inhibition with Plasmodium falciparum [1] is listed as 98%; in the test with Plasmodium falciparum [2], 97%; in the test with HepG2, 34%.
Taken in the same sequence, the figures for `O=C(/C=C/c1ccc(Cl)c(Cl)c1)NCCCCCN1CCC(CCCNC(=O)Nc2ccc(C(F)(F)F)cc2)CC1` were 91%, 19% and 0%.
Taken in the same sequence, the figures for `Fc1cc(Cl)ccc1Nc1ccnc2cc(-c3ccc(CN4CCCCC4)o3)ccc12` were 100%, 99% and 16%.
For the compound `COc1ccc2c(c1)[nH]c1c(C=Cc3ccccc3)nccc12.O=[N+]([O-])O`, the results for the Inhibition in the test on Plasmodium falciparum [1], in the test on Plasmodium falciparum [2] and in the test on HepG2 were 91%, 6% and 19%, respectively.
Taken in the same sequence, the figures for `Cc1ccc(CN2CCCCC(NC(=O)c3cc4ccccc4s3)C2)cc1.O=C(O)C(F)(F)F` (centres undefined) were 94%, 8% and 9%.
`CN(C)c1nc2cc(-n3cnc4cc(-c5ccc(Cl)cc5)sc4c3=O)ccc2n1CCCN1CCCCC1.O=C(O)C(F)(F)F`: the Inhibition with Plasmodium falciparum [1] worked out at 97%; in the test with Plasmodium falciparum [2], 23%; in the test on HepG2, 55%.
Consider `COc1ccc2ncc(F)c(CCN3CCC4(CC3)COC(c3cc5c(cn3)OCCO5)=N4)c2n1.O=C(O)C(=O)O`, for which the Inhibition came to 89% in the test with Plasmodium falciparum [1], 83% in the test with Plasmodium falciparum [2] and 79% with HepG2.
With `COc1cc(OC)nc(-c2cccc(NC(=O)c3ccc4c(=O)n(CCN5CCCCC5)cnc4c3)c2)n1`, the Inhibition in the test on Plasmodium falciparum [1] is on record as 100%; with Plasmodium falciparum [2] it was 86%; in the test with HepG2 it was 11%.
The like results for `Oc1cc2c(cc1CN1CCN(Cc3ccc(Cl)s3)CC1)CCC2` were, in that order, 98%, 76% and 7%.
In the case of `CCC1CN(CCCn2c3ccccc3c3ccccc32)C(CC)CN1.Cl` (centres undefined), the Inhibition with Plasmodium falciparum [1] came out at 89%; with Plasmodium falciparum [2], 0%; in the test on HepG2 it was 69%.
As for `Cc1ccc(Nc2ccnc3cc(-c4nccs4)ccc23)cc1C(O)c1ccccc1.Cl` (centres undefined), the results for the Inhibition with Plasmodium falciparum [1], with Plasmodium falciparum [2] and with HepG2 were 85%, 83% and 23%, respectively.
Regarding `Cl.O=C(NCCCCN1CCC(c2ccc3c(c2O)CCCC3)CC1)c1ccc(NC(=O)c2ccc(Cl)cc2)cc1`, the Inhibition with Plasmodium falciparum [1] is 100%; in the test with Plasmodium falciparum [2], 100%; with HepG2, 99%.
As for `COc1cc(CNC[C@@H](O)[C@H](Cc2ccccc2)NC(=O)c2cc(C3CCCC3)cc(N3CCCCS3(=O)=O)c2)cc(OC)c1.Cl`, the Inhibition with Plasmodium falciparum [1] is listed as 98%; in the test on Plasmodium falciparum [2], 96%; in the test on HepG2, 16%.
The like results for `COc1ccc2c(c1)nc(CNC(=N)N)n2Cc1ccc(Cl)cc1.Cl` were, in that order, 100%, 99% and 12%.
As for `Cc1cc(N[C@@H](Cc2ccccc2)C(=O)NCc2cccc(F)c2)nc(NCCc2ccccc2)n1.O=C(O)C(F)(F)F`, the Inhibition in the test with Plasmodium falciparum [1] was determined as 100%; in the test on Plasmodium falciparum [2], 73%; in the test on HepG2, 7%.
With `CC(C)CC1(C(=O)OC(C)(C)C)CC(C(=O)OC(C)(C)C)C(c2cccs2)N1C(=O)c1ccc(C(C)(C)C)cc1` (centres undefined), the Inhibition in the test with Plasmodium falciparum [1] amounted to 100%; in the test on Plasmodium falciparum [2], 100%; in the test with HepG2, 21%.
Regarding `COc1ccccc1C1CCN(CCN2CCC(NC(=O)c3ccc(-c4ccc(C#N)cc4)cc3)CC2)CC1`, the Inhibition in the test with Plasmodium falciparum [1] turned out to be 99%; with Plasmodium falciparum [2], 42%; in the test with HepG2, 31%.
Taken in the same sequence, the figures for `CS(=O)(=O)c1ccc(-c2cnc(N)c(-c3cccc(O)c3)c2)cc1` were 98%, 97% and 48%.
Taken in the same sequence, the figures for `O=C(C=Cc1ccc(Cl)c(Cl)c1)NCCCCCN1CCC(CCNC(=O)/C=C/c2ccccc2)CC1` were 97%, 1% and 25%.
Taken in the same sequence, the figures for `COc1ccc(Cn2ccc3c4c(N)nc(N)nc4ccc32)cc1` were 100%, 93% and 90%.
As to `CNC(=O)c1c(NC(=O)c2cccs2)sc2c1CCCC2`, the results for the Inhibition with Plasmodium falciparum [1], in the test on Plasmodium falciparum [2] and with HepG2 were 94%, 2% and 2%, respectively.
Take `CCCCCCCCOc1c(OCC)cc(Cc2cnc(N)nc2N)cc1OCC`: the Inhibition stood at 80% in the test on Plasmodium falciparum [1], 0% in the test on Plasmodium falciparum [2] and 25% in the test on HepG2.
As for `c1ccc(Oc2ccc(Nc3ccnc4ccc(-c5ccco5)cc34)cc2)cc1`, the results for the Inhibition with Plasmodium falciparum [1], in the test on Plasmodium falciparum [2] and in the test with HepG2 were 87%, 32% and 0%, respectively.
Taken in the same sequence, the figures for `O=C(O)C(F)(F)F.c1ccc(CCNCc2cccc(-c3ccccc3CNCc3ccc4c(c3)OCO4)c2)nc1` were 90%, 80% and 41%.
Taken in the same sequence, the figures for `O=C(NCCCCN1CCC(c2cccc3ccccc23)CC1)c1ccc(NC(=O)c2ccc(Cl)cc2)cc1` were 99%, 39% and 20%.
The like results for `CCn1ccc2c(N3CCCC3=O)cc(C(=O)N[C@@H](Cc3ccccc3)[C@H](O)CNC(C)(C)CCCC(C)C)cc21` were, in that order, 96%, 98% and 11%.
For `CC(C)CCNc1nc(NCCCc2ccccc2)c2cc(O)ccc2n1`, the figures for the Inhibition in the test with Plasmodium falciparum [1], with Plasmodium falciparum [2] and in the test with HepG2 were 100%, 95% and 14%, respectively.
The like results for `O=C(CCc1c[nH]cn1)Nc1cccc(-c2cccc(-c3nc4cc(C(F)(F)F)ccc4[nH]3)c2)c1` were, in that order, 100%, 99% and 17%.
The like results for `O=C(Nc1cc(C(F)(F)F)ccc1N1CCOCC1)C(Cl)(Cl)Cl` were, in that order, 100%, 100% and 0%.
Taken in the same sequence, the figures for `CC1(C)[C@H]2CC[C@@H](CNc3nc(NCCc4c[nH]cn4)nc(Nc4ccc(Oc5ccccc5)cc4)n3)[C@@H]1C2` were 99%, 86% and 2%.
For `c1ccc(COc2ccc(Nc3ncnc4cnc(-c5ccc(CNc6cccnc6)o5)cc34)cc2)cc1`, the values for the Inhibition with Plasmodium falciparum [1], in the test with Plasmodium falciparum [2] and with HepG2 were 96%, 19% and 2%, respectively.
On to `CS(=O)(=O)c1cccc(-c2cnc3[nH]cc(-c4ccc(CCC(=O)O)cc4)c3c2)c1`, for which the results for the Inhibition in the test on Plasmodium falciparum [1], in the test with Plasmodium falciparum [2] and in the test on HepG2 were 97%, 99% and 1%, respectively.
Regarding `COCCN1CCC(NCC(C)(C)c2nc(-c3ccc(Cl)c(O)c3)c(-c3ccncc3)[nH]2)CC1.Cl`, the Inhibition in the test on Plasmodium falciparum [1] is given as 100%; with Plasmodium falciparum [2], 47%; with HepG2 it was 0%.
Regarding `CC(C)CNCc1cccc(-c2ccccc2CNC2CCN(Cc3ccccc3)CC2)c1.O=C(O)C(F)(F)F`, the Inhibition in the test on Plasmodium falciparum [1] amounted to 100%; in the test with Plasmodium falciparum [2], 39%; with HepG2, 25%.
The like results for `COc1ccc2c(=NN=Cc3ccc(F)cc3)cc(C)[nH]c2c1` were, in that order, 100%, 99% and 4%.
Taken in the same sequence, the figures for `OC(c1nnc(S)n1-c1ccccc1)C(O)c1nnc(S)n1-c1ccccc1` (centres undefined) were 92%, 89% and 18%.
For `CCOc1cc(Cc2cnc(N)nc2N)cc(OC)c1OC`, the Inhibition with Plasmodium falciparum [1] was found to be 90%; with Plasmodium falciparum [2] it was 0%; in the test on HepG2 it was 0%.
Turning to `O=C(Nc1ccc(OC2CCN(Cc3ccco3)C2)c(Cl)c1)c1ccc2ncccc2c1.O=C(O)C(F)(F)F` (centres undefined), the values for the Inhibition with Plasmodium falciparum [1], in the test with Plasmodium falciparum [2] and with HepG2 were 92%, 42% and 1%, respectively.
With `CN/C(=N\O)NCCN(C)C.Cl`, the Inhibition with Plasmodium falciparum [1] was 88%; in the test on Plasmodium falciparum [2] it was 0%; with HepG2 it was 0%.
As to `Cc1cc(CN2CCCC(OC(c3ccc(F)cc3)c3ccc(F)cc3)C2)ccc1O` (centres undefined), the values for the Inhibition in the test with Plasmodium falciparum [1], in the test with Plasmodium falciparum [2] and with HepG2 were 89%, 82% and 28%, respectively.
The like results for `NCC1CCCN1Cc1ccc(-c2cccc(-c3nc4cc(F)ccc4[nH]3)c2)cc1.O=C(O)C(F)(F)F` (centres undefined) were, in that order, 100%, 31% and 38%.
The like results for `COc1ccc(-c2nc(NC(=O)Cc3ccc4c(c3)OCCO4)sc2C)cc1` were, in that order, 100%, 99% and 0%.
With `CC(Nc1nncc(-c2cccc(F)c2)n1)c1ccc(F)cc1` (centres undefined), the Inhibition in the test on Plasmodium falciparum [1] came to 95%; with Plasmodium falciparum [2], 89%; in the test on HepG2 it was 4%.
With `CC(CN1CCN(C)CC1)C(=O)Nc1ccc(-c2cccc(-c3nc4ccccc4[nH]3)c2)cc1` (centres undefined), the Inhibition in the test on Plasmodium falciparum [1] is reported as 94%; with Plasmodium falciparum [2], 81%; in the test on HepG2, 4%.
The like results for `CCOC(=O)c1ccc(NC(=O)N(Cc2ccc(-c3ccc(CN4CCNCC4)cc3)cc2)Cc2cccnc2)cc1.O=C(O)C(F)(F)F` were, in that order, 94%, 34% and 13%.
As for `COc1ccc(Nc2ncc(C#N)c(Nc3ccccc3C(N)=O)n2)cc1N1CCN(C)CC1.Cl`, the Inhibition is on record as 93% in the test on Plasmodium falciparum [1], 97% in the test on Plasmodium falciparum [2] and 56% in the test with HepG2.
Taken in the same sequence, the figures for `Cc1c(Cn2ncc(N3CC(C)NC(C)C3)c(Cl)c2=O)cccc1NC(=O)Nc1ccc(-c2ccccc2)cc1.O=C(O)C(F)(F)F` (centres undefined) were 97%, 35% and 97%.
Taken in the same sequence, the figures for `COc1nc2c(CCN3CCC(NCc4ccc5c(c4)NCCO5)CC3)c(Cl)cnc2cc1F.Cl` were 100%, 98% and 23%.
`CCCCC(=O)NC(c1cccs1)c1cc(Cl)c2cccnc2c1O` (centres undefined): the Inhibition with Plasmodium falciparum [1] turned out to be 93%; in the test on Plasmodium falciparum [2], 90%; with HepG2 it was 50%.
The like results for `COc1ccc2nc(C)cc(Nc3ccc(Oc4ccc(Cl)cc4)c(Cl)c3)c2c1` were, in that order, 100%, 100% and 48%.
Regarding `Cc1cc(=NN=Cc2ccccc2Cl)c2ccc(F)cc2[nH]1`, the Inhibition is 100% with Plasmodium falciparum [1], 100% in the test on Plasmodium falciparum [2] and 6% with HepG2.
As to `COc1ccc(Oc2ccccc2CNCC2CCN(CC3CCCCC3)CC2)cc1.O=C(O)C(F)(F)F`, the Inhibition with Plasmodium falciparum [1] was 85%; in the test with Plasmodium falciparum [2], 28%; in the test on HepG2, 34%.
Taken in the same sequence, the figures for `COc1cccc(CCc2c(CCNCCCCCCNCCc3ccccc3)ccc(OC)c2OC)c1.Cl` were 100%, 69% and 100%.
Taken in the same sequence, the figures for `CCCCCCOc1ccc(C(=O)NCCCC2CCCN(CCCCCNC(=O)C=Cc3ccc(Cl)c(Cl)c3)C2)cc1` (centres undefined) were 96%, 12% and 20%.
The like results for `CCN1CCN(c2cc(C)c3cc(NC(=O)c4ccc([N+](=O)[O-])c(C)c4)ccc3n2)CC1` were, in that order, 92%, 39% and 8%.
As to `Cc1cccc2nc(-c3ccc(-c4cccc(CNCC5CCCO5)c4)s3)[nH]c12.O=C(O)C(F)(F)F` (centres undefined), the Inhibition with Plasmodium falciparum [1] is listed as 93%; in the test on Plasmodium falciparum [2], 11%; with HepG2, 26%.
In the case of `CN(C)Cc1ccc(-c2cc3c(Nc4ccc(OCc5cccc(F)c5)c(Cl)c4)ncnc3s2)[nH]1`, the Inhibition in the test on Plasmodium falciparum [1] is on record as 100%; in the test with Plasmodium falciparum [2], 84%; with HepG2, 8%.
Turning to `COc1ccc2nc(N)nc(C)c2c1`, the Inhibition in the test on Plasmodium falciparum [1] came out at 90%; in the test on Plasmodium falciparum [2], 1%; with HepG2 it was 5%.
The like results for `Cc1cc(-c2ccc(NC(=O)N3CCc4cc(Br)c(N5CCN(C)CC5)cc43)cc2)ccc1C#N` were, in that order, 99%, 56% and 100%.
Taken in the same sequence, the figures for `Cc1ccc(F)cc1S(=O)(=O)Nc1ccc(CCN2CCC(N3CCCCC3)CC2)cc1` were 99%, 15% and 25%.
Take `Cc1cc(NC(=O)Nc2ccc3ncccc3c2)c2ccccc2n1`: the figures for the Inhibition in the test on Plasmodium falciparum [1], with Plasmodium falciparum [2] and in the test on HepG2 were 93%, 27% and 6%, respectively.
The like results for `Cc1csc(-c2nc(NCc3cccnc3)ncc2-c2ccsc2)n1` were, in that order, 87%, 74% and 0%.

As a reminder, the Inhibition is the drop in the measured response relative to a control, in per cent.
